From PubChem BioAssay

test: probe aNog binding to arrayed compounds – biochemical, biotinylated probe, 635/667 nm fluorescence, primary screen (AID 1115); conditions: small-molecule microarray, higher = more signal;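 note: probe is biotinylated aNog protein used at 0.15 µg/mL for 1 h at 4 C; z-score combines 667 nm fluorescence of each spot with its signal to noise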

In order of falling composite z-score:
1. Cc1ccc([C@H]2C(C(=O)O)=C[C@@H](C(C)(C)C)N2S(=O)(=O)c2ccc(C)cc2)cc1  1.34
2. COc1cc(NN2C(C(O)c3ccc(I)cc3)C=CC3C(=O)N(c4ccccc4)C(=O)C32)cc(OC)c1OC (configuration not stated)  1.23
3. NC(=O)N1C(=O)C2C(C1=O)C1C=C(CCCO)C2C(C2CC2)N1Cc1cccc(OC(F)(F)F)c1 (configuration not stated)  0.56
4. COCCCNC(=O)[C@@]1(c2ccc([N+](=O)[O-])cc2)CC(=O)N(CC23CC4CC(CC(C4)C2)C3)[C@@H]1c1ccc(CO)cc1I  0.536
5. CC(C)OC(=O)CC(=O)CC(O)c1ccc([N+](=O)[O-])cc1 (configuration not stated)  0.431
6. C=C(COC)C(=O)CC[C@@H](OC(=O)c1cccnc1)c1ccccc1OCCO  0.412
7. COc1ccc([Si](C)(C)[C@H]2[C@H](CCO)O[C@@]3(C(=O)N(Cc4ccccc4)c4ccc(N5C(=O)c6ccccc6Oc6ccccc65)cc43)[C@@H]2C)cc1  0.195
8. C=C(/C(=C/C[C@@H](OC(C)=O)c1ccc(CO)o1)c1cc(C(=O)OC)ccc1OC)C(C)C  0.141
9. CCOC(=O)C[C@H]1[C@H](OC(=O)c2ccc(C(=O)c3ccccc3)cc2)[C@@H](NC(=O)CC(C)C)c2cc(OCCCO)ccc2N1C(=O)Cc1ccc(OC)cc1  0.0437
10. CC(C)C[C@@H]1NC(=O)CNC(=O)[C@@]23C(=O)N[C@@H](Cc4ccccc4)C2[C@H](C)[C@@]2(C)O[C@H]2C3/C=C/C/C=C\CNC1=O (some centres not stated)  -0.177
11. COC(=O)[C@@]1(Cc2ccc(F)cc2)[C@H]2c3cc(C(=O)N(C)C)n(Cc4ccc(O)c(OC)c4)c3C[C@H]2CN1C(=O)c1ccccc1  -0.186
12. CC(C)=CCCC(C)=CC(O)C1C=CC2C(=O)N(c3ccccc3)C(=O)C2N1Nc1ccccc1F (configuration not stated)  -0.196
13. CC(CO)N1C(=O)[C@@H]2[C@H]3C(=O)OCC=C[C@H]3OC23C=CCN(c2ccc(Cl)cc2)C(=O)[C@@H]13 (some centres not stated)  -0.273
14. CN(C)CCCNC(=O)[C@@H]1c2ccccc2C(=O)N(C2CCCCC2)[C@H]1c1ccc(CO)cc1  -0.312
15. NC(=O)[C@@H]1[C@H]2C(=O)O[C@H](c3ccccc3)[C@H](c3ccccc3)N2[C@H](c2ccc(OCCO)cc2)[C@@]12C(=O)Nc1ccc(C#CCCO)cc12  -0.329
16. COCCOC(=O)N1C(=O)[C@@]2(c3cc(C#CC4=CCCCC4)ccc31)[C@H](C(=O)N1CCCCCCC1)[C@H]1C(=O)O[C@H](c3ccccc3)[C@H](c3ccccc3)N1[C@@H]2c1ccc(OCCO)cc1  -0.412
17. CC(C)[C@H]1NC(=O)[C@@]23C(=O)N[C@@H](Cc4ccccc4)C2[C@H](C)[C@@]2(C)O[C@H]2C3/C=C/C/C=C\CNC(=O)[C@H](Cc2ccccc2)NC1=O (some centres not stated)  -0.505
